# This excerpt belongs to a sample that is enriched for hits.
# 12-LOX inh = blocks human arachidonate 12S-lipoxygenase. P18054. purified 12hLO, xylenol orange hydroperoxide absorbance. Potency, µM (top dose mostly 108 µM), inactives show at the highest dose activity change, negative = inhibition, hits mostly inhibitors. 1.1% of 580,000 active. AID 1671190; also: potency is read from the fitted curve at half-maximal effect
# Target sequence (P18054 whole entry, looked up): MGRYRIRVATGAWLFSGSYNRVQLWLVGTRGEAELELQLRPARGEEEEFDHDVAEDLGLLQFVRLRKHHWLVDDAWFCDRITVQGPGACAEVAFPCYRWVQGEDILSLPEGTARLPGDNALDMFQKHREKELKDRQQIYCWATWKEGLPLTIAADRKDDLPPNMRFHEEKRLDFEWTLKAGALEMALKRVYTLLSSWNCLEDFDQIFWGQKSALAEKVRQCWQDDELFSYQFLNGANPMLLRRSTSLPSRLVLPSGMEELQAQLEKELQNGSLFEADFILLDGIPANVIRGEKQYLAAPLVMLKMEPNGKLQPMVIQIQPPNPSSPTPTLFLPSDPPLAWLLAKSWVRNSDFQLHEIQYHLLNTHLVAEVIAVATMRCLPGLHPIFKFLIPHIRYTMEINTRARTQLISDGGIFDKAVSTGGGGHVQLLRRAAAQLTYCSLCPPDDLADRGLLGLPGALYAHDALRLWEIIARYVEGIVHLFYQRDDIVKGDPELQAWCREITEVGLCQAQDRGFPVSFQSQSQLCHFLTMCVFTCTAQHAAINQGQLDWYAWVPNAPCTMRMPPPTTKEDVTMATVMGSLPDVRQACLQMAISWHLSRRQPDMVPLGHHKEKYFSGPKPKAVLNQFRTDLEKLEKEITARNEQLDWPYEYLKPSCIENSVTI
#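 Hydroperoxide product was detected by ferrous iron/xylenol orange as the 573 to 405 nm absorbance ratio. Arachidonic acid at 40 uM (final) was turned over for 30 min at room temperature by 150 nM human 12hLO, pH 7.0 Hepes buffer, after 15 min compound preincubation.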
# IL1B secr inh = inflammasome signaling inhibition, IL-1 beta readout. THP-1 LPS/ATP IL-1B secretion, AlphaLISA, 16 h; stronger effect = lower value. activity change, % at 57.5 µM. 4.7% of 360,000 active. AID 743279; in the data active = activity change below about -50%; inconclusive = mostly about -30% to -49%
#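 Secreted IL-1B measured by AlphaLISA bead assay after 16 h compound exposure of THP-1 cells; compounds (final up to 57.5 uM) added 1 h before LPS (250 ng/mL) and ATP (1.25 mM) stimulation; lower signal means less secretion.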
# HT1080 IDH1KD tx = HT-1080 IDH1 knockdown cell toxicity (counter line); AID 686971; Potency, µM (titrated, usually from 46.1 µM), for the others: at the highest dose activity, negative = toxicity, hits mostly cytotoxic; HT-1080 IDH1 knockdown viability, ATP luminescence, 48 h; 2% of 360,000 active;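 also: potency is read from the fitted curve at half-maximal effect; 0% = DMSO wells and -100% = cell-free medium wells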
#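 Knockdown cells (IDH1KD HT-1080) received compounds 2 h after plating at 750 cells/well and were kept 48 h at 37 °C in 5% FBS RPMI. A CellTiter-Glo luminescence read gave % activity for curve fitting.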
# DT40 TDP1 no CPT = qHTS for Inhibitors of human tyrosyl-DNA phosphodiesterase 1 (TDP1): qHTS in cells in absence of CPT. AID 686978, 2013. Potency, µM (series often up to 46.2 µM), for the others: at the top dose activity change, negative = growth inhibition, hits mostly inhibitors. 15% of 420,000 active. DT40 Tdp1-/- hTDP1 cells, no CPT, ATP luminescence, 48 h; also: potency is read from the fitted curve at half-maximal effect; nearly all actives have a fitted effect of over 55% in size
#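 Stably hTDP1-transfected Tdp1-null chicken DT40 cells were treated with library compounds minus camptothecin and grown for at least 48 hr at 37 °C, after which cellular ATP was quantified by luminescence.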
# DT40 TDP1 CPT = DT40-hTDP1 cell growth loss with CPT | chicken DT40 Tdp1-/-;hTDP1 cells + 20 nM CPT, ATP luminescence, 48 h | Potency, µM (highest dose often 46.2 µM), for the others: at the top dose activity change, negative = growth inhibition, actives largely listed as inhibitors | 12% of 420,000 active | AID 686979; also: potency is read from the fitted curve at half-maximal effect; nearly all actives have a fitted effect of over 55% in size
#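 Chicken DT40 Tdp1-/- cells complemented with human TDP1, 400 cells/well, exposed to compounds plus 20 nM camptothecin for at least 48 h at 37 C; viability read as ATP content by CellTiter-Glo luminescence.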
# HT1080-NT tox = kills 2HG-producing HT-1080-NT fibrosarcoma cells. 1.6% of 360,000 active. Potency, µM (highest dose often 46.1 µM), for the others: top-dose activity, negative = less viability, usual class: cytotoxic. HT-1080-NT fibrosarcoma viability, CellTiter-Glo ATP luminescence, 48 h;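 also: NT is the 2HG producing partner of a matched IDH1 knockdown line; potency is read from the fitted curve at half-maximal effect; 0% = DMSO-treated cells and -100% = media-only wells without cells; nearly all actives have a fitted effect of over 55% in size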
#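 Viability by CellTiter-Glo luminescence after 48 h compound exposure at 37C of HT-1080-NT cells (750/well, RPMI, 5% FBS). % activity scaled between DMSO wells and medium-only wells, then curve-fitted and categorized by curve class.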
# * hit, by the source's call; ? = inconclusive; nt = no result shown; ! = not confirmed by another sample; [ ] = remark or other dose. Unless noted, calls follow the shape of the dose curve; as a rule, active = well fitted curve in the direction sought with a large enough effect; inconclusive = small, poorly fitted or top-dose-only effect, or another doubt; inactive = no such curve, though single readings can be large; an effect the other way counts as inactive or inconclusive. Unless noted, % is scaled to controls: 0 for no effect and ±100 for the full control effect.
SMILES,12-LOX inh,IL1B secr inh,HT1080 IDH1KD tx,DT40 TDP1 no CPT,DT40 TDP1 CPT,HT1080-NT tox
COc1ccc2c(c1)C1(CCN(C(=O)c3ccccc3C)C1)C(=O)N2 (stereo not drawn),12.0%,nt,nt,nt,nt,nt
CN1C[C@H](C(=O)N[C@]2(C)O[C@@]3(O)[C@@H]4CCCN4C(=O)[C@H](Cc4ccccc4)N3C2=O)C[C@@H]2c3cccc4[nH]cc(c34)C[C@H]21,-13.5%[22.9 µM],nt,nt,?,?,nt
CCOC(=O)c1c(N)n(CCN2CCCCC2)c2nc3ccccc3nc12,?,-83.4*,-5.9%,-27.4%,-16.6%,-2.1%
COCCN1CCC(N2CCN(C(=O)Cc3ccc(Cl)cc3)CC2)C1=O (stereo not drawn),21.8%,nt,nt,nt,nt,nt
Cc1nn(Cc2ccccc2)c(C)c1C(=O)NCc1ccccc1F,-5.9%,-22.9,15.0%,-19.8%,-2.6%,15.3%
Nc1ccccc1-c1ccccc1,2.5%,nt,nt,nt,nt,nt
Nc1cccc(-c2cn(C[C@H]3CC4CCN3C[C@@H]4C(=O)NCc3ccccc3)nn2)c1 (stereo partly drawn),43.2%[176 µM],nt,nt,nt,nt,nt
Cc1ncc2c(n1)C[C@@H]1CC[C@H]2N1C(=O)c1ccc2c(c1)OCO2,9.1%,nt,nt,nt,nt,nt
COC(=O)C1=C(c2ccc(OC(F)(F)F)cc2)C[C@@H]2CC[C@H]1N2C(=O)N1CCCC1,-11.4%,-1.3,-8.2%,1.84µM*,1.84µM*,?
CN1Cc2cnnn2-c2ccccc2C1C#N (stereo not drawn),-19.5%,0.0,?,?,-20.8%,-11.2%
CCCCCc1nc2c(c(=O)c3ccccc3n2C)c(=O)n1C1CCCCCC1,?,10.3,?,18.4µM*,20.6µM*,?
CC(C)n1c(/C=C/[C@@H](O)C[C@@H](O)CC(=O)O)c(-c2ccc(F)cc2)c2ccccc21,2.2%,43.3,1.46µM*,9.2µM*,14.6µM*,1.46µM*
Cn1nc(-c2ccc(F)cc2)cc1[C@H]1CN2CC[C@H]1C[C@@H]2CNC(=O)Nc1cccc(C#N)c1,34.4%,nt,nt,nt,nt,nt
Nc1ccc2ccc3cccc[n+]3c2c1,?,38.6,-18.7%,-11.0%,?,-17.6%
Cn1c(=O)c2[nH]c(N3CCNCC3)nc2n(C)c1=O,7.7%,nt,nt,nt,nt,nt
Cc1ccc(C)c(S(=O)(=O)N2[C@H]3CC[C@@H]2c2cnc(-c4ccc(F)cc4)nc2C3)c1,-16.9%,nt,nt,nt,nt,nt
O=C1CS(=O)C2(CCNCC2)N1c1ccccc1 (stereo not drawn),61.6%,nt,nt,nt,nt,nt
CCC(C)C(=O)N[C@@H](c1ccccc1)[C@@H](O)C(=O)O[C@H]1C[C@@]2(O)[C@@H](OC(=O)c3ccccc3)C3[C@](C)(C(=O)[C@H](OC(C)=O)C(=C1C)C2(C)C)[C@@H](O)C[C@H]1OC[C@@]31OC(C)=O (stereo partly drawn),5.6%,16.9,?,0.184µM*,0.0291µM*,0.184µM*
O=C(OCC(=O)c1ccc([N+](=O)[O-])cc1)/C(=C/c1ccc(Cl)cc1)NC(=O)c1ccccc1,-6.1%,-12.0,7.0%,23.1µM*,16.4µM*,-0.7%
COCCNC(=S)N1Cc2ccccc2-n2nncc2C1,-18.1%,-6.1,-2.7%,-14.5%,-7.9%,-1.2%
COCC(=O)NC[C@H]1C[C@@H]2CCN1C[C@@H]2CN1CCCC1,91.7%[176 µM],nt,nt,nt,nt,nt
c1ccc2c(CN3CCNCC3)cccc2c1,-1.7%[57.4 µM],nt,nt,nt,nt,nt
C#C[C@H]1CN2CC[C@H]1C[C@@H]2CNS(=O)(=O)c1ccc(OC)cc1,-23.2%[176 µM],nt,nt,nt,nt,nt
O=C1NCCCCCN[C@H]2CCC[C@@H]12,47.0%,nt,nt,nt,nt,nt
O=C(CN1CCN(CC(=O)Nc2ccc(OCc3ccccc3)cc2)CC1)Nc1ccc(F)cc1,19.1%,-26.9,?,?,?,?
SMILES,12-LOX inh,IL1B secr inh,HT1080 IDH1KD tx,DT40 TDP1 no CPT,DT40 TDP1 CPT,HT1080-NT tox
O=C(Nc1ccccc1)N(Cc1ccc2c(c1)OCO2)C1CCN(Cc2ccccc2)CC1,?,nt,nt,14.6µM*,?,nt
COc1ccc(CN2C[C@@H]3C[C@H]2C(=O)Nc2ccccc2O3)cn1,-2.4%[176 µM],nt,nt,nt,nt,nt
COc1ccc(C(c2nnnn2-c2c(C)cccc2C)N2CCC3(CC2)C(=O)NCN3c2ccccc2)cc1 (stereo not drawn),-23.4%,-64.5*,?,20.6µM*,14.6µM*,23.1µM*
O=C1CN=C(c2ccc(Br)cc2)c2c(sc3c2CCCC3)N1CCN1CCCCC1,-7.2%,?,-3.4%,5.8µM*,10.3µM*,?
CC(C)[C@@]1(NC(=O)[C@H]2CC3c4cccc5[nH]cc(c45)C[C@H]3N(C)C2)O[C@@]2(O)C3CCCN3C(=O)[C@@H](Cc3ccccc3)N2C1=O (stereo partly drawn),?,nt,nt,14.6µM*,14.6µM*,nt
CNC(=O)Oc1ccc(-c2cn3cc(Cl)ccc3n2)cc1,-12.2%,?,-16.4%,?,20.6µM*,-1.3%
N=C(N)c1c(O)n(C2CCCCC2)c(=O)n(C2CCCCC2)c1=O,0.0%,?,20.6µM*,?,?,16.4µM*
CC(C)CCN(N=O)[C@@H](Cc1ccccc1)CN(N=O)[C@@H](Cc1ccccc1)CN(C)N=O,12.2%,?,-23.4%,?,?,-7.1%
CCOC(=O)[C@]12Cc3c(cc(OC)c(OC)c3OC)[C@H]1N(CCC(=O)OC)C(=O)c1ccccc12,95.8%,-116.3*,?,16.4µM*,18.4µM*,?
CCCCCn1c(=O)c(C(=O)Nc2ccccn2)c(O)c2ccccc21,229.0%,14.6,-7.0%,4.61µM*,3.66µM*,-7.9%
COC(=O)c1ccc(CN2CCN(Cc3ccccc3)CC2)cc1,?,8.0,-3.6%,-12.9%,-12.7%,0.3%
COc1ccc(-n2c(O)c(/C=C3\C=Nc4ccc(Br)cc43)c(=O)[nH]c2=O)c(OC)c1,-2.0%,-96.4*,?,?,?,-35.5%
C[C@H](CO)N1C[C@H](C)[C@@H](CN(C)C(=O)c2ccc3c(c2)OCO3)Oc2cc(/C=C/c3ccccc3)ccc2S1(=O)=O,-7.8%,?,-28.1%,8.2µM*,20.6µM*,-21.1%
COc1cc2c(cc1OCC1CC1)NC(=O)C21CCN(C(=O)c2cccc(C#N)c2)CC1,-5.3%[176 µM],nt,nt,nt,nt,nt
CCOC(=O)[C@]12Cc3cc(Cl)ccc3[C@H]1N(C1CCCCC1)C(=O)c1ccccc12,nt,-113.7*,2.31µM*,2.31µM*,2.31µM*,2.31µM*
CN1C[C@H](C(=O)N[C@]2(C)O[C@@]3(O)[C@@H]4CCCN4C(=O)[C@H](Cc4ccccc4)N3C2=O)CC2c3cccc4[nH]cc(c34)C[C@H]21 (stereo partly drawn),?,-14.9,?,18.4µM*!,?,?
CNC(C)CC1CCCCC1 (stereo not drawn),-23.1%,nt,nt,-14.0%,-3.5%,nt
Cc1nc2ccccc2c(=O)n1-c1cc([N+](=O)[O-])cc([N+](=O)[O-])c1,-10.0%,0.0,-4.2%,?,?,-6.2%
CC(C)CCN1CCCC2(CC(c3ccccn3)=NO2)C1 (stereo not drawn),4.0%[12.5 µM],nt,nt,nt,nt,nt
Cc1ccc2oc(-c3ccc(Cl)cc3)c(O)c(=O)c2c1,-15.4%,nt,nt,16.4µM*,20.6µM*,nt
O=C(Nc1ccc(F)cc1)Oc1ccc[nH]c1=O,?,?,20.6µM*,?,?,?
